We go through four compounds from PubChem BioAssay (EPA / NIEHS).

In general, AC50 refers to the concentration giving half of the maximal activity seen.

Structures are written as SMILES. Calls of active or inactive are those of the source. The calls were made as follows: active = hit-call score of the fitted dose curve at least 0.9, where 1 is the maximum; inactive = score below 0.9.

Holding throughout (settings): mRNA level, 48 h; actives raise or lower the signal
Read-out in assay [1]: Insulin Like Growth Factor 1 (IGF1), IGF1 (gene 3479)
Put plainly: LTEA_HepaRG_IGF1: Life Technologies and Expression Analysis (LTEA) Assay for Insulin Like Growth Factor 1 (IGF1) using HepaRG (AID 2283506). A digest of the protocol:
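Endpoint: IGF1 mRNA change by qRT-PCR, housekeeping-normalized, fitted bidirectionally relative to 0.5% DMSO vehicle. Human HepaRG cells were treated 48 h in serum-free induction medium, eight half-log concentrations topping at 100 uM.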

Read-out in assay [2]: Intercellular Adhesion Molecule 1 (ICAM1), ICAM1 (gene 3383)
As to the kind of experiment: LTEA_HepaRG_ICAM1: Life Technologies and Expression Analysis (LTEA) Assay for Intercellular Adhesion Molecule 1 (ICAM1) using HepaRG (AID 2283507). A digest of the protocol: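 Differentiated human HepaRG cells in serum-free induction medium exposed 48 h in duplicate to 8 half-log concentrations (top 100 uM, 0.5% DMSO). ICAM1 mRNA quantified by TaqMan qRT-PCR, normalized to ACTB, GAPDH and POLR2A; bidirectional fitting versus DMSO.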

Read-out in assay [3]: Insulin-like growth factor-binding protein 1 (IGFBP1), IGFBP1 (gene 3484)
Put plainly: LTEA_HepaRG_IGFBP1: Life Technologies and Expression Analysis (LTEA) Assay for Insulin-like growth factor-binding protein 1 (IGFBP1) using HepaRG (AID 2283508). A digest of the protocol:
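HepaRG cells, plated 48 h then switched to serum-free induction medium, exposed in duplicate for 48 h to 8-point half-log series from 100 uM in 0.5% DMSO. mRNA measured by qRT-PCR, normalized to ACTB/GAPDH/POLR2A; bidirectional fit versus DMSO.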

Read-out in assay [4]: Interleukin 6 Receptor (IL6R), IL6R (gene 3570)
As to the kind of experiment: LTEA_HepaRG_IL6R: Life Technologies and Expression Analysis (LTEA) Assay for Interleukin 6 Receptor (IL6R) using HepaRG (AID 2283510). A digest of the protocol:
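In this HepaRG screen, test chemicals act on cells for 48 h at up to 100 uM (eight half-log points, duplicate wells). IL6R expression is quantified by qRT-PCR after normalization to ACTB, GAPDH and POLR2A, with DMSO as baseline.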

Read-out in assay [5]: Potassium channel subfamily K member 1 (KCNK1), KCNK1 (gene 3775)
Put plainly: LTEA_HepaRG_KCNK1: Life Technologies and Expression Analysis (LTEA) Assay for Potassium channel subfamily K member 1 (KCNK1) using HepaRG (AID 2283511). A digest of the protocol:
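KCNK1 transcript measured by TaqMan qRT-PCR against three housekeeping genes, after HepaRG cells were treated 48 h with eight half-log concentrations (top 100 uM, 0.5% DMSO). Curves fitted bidirectionally relative to vehicle.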

Read-out in assay [6]: JUN Transcription Factor, JUN (gene 3725)
As to the kind of experiment: LTEA_HepaRG_JUN: Life Technologies and Expression Analysis (LTEA) Assay for JUN Transcription Factor using HepaRG (AID 2283513). Put shortly: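 Gene-expression endpoint: JUN mRNA (qRT-PCR, normalized to three reference genes) in HepaRG cultures treated 48 h with chemicals, duplicate wells, 100 uM maximum with half-log dilutions; bidirectional fitting relative to 0.5% DMSO.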

Read-out in assay [7]: Lipase C (LIPC), LIPC (gene 3990)
As to the kind of experiment: LTEA_HepaRG_LIPC: Life Technologies and Expression Analysis (LTEA) Assay for Lipase C (LIPC) using HepaRG (AID 2283514). A digest of the protocol:
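LIPC expression was quantified by qRT-PCR against three housekeeping genes (ACTB, GAPDH, POLR2A). Differentiated human HepaRG cells received eight half-log doses (top 100 uM, 0.5% DMSO) in duplicate for 48 h; fitting bidirectional relative to DMSO.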

Read-out in assay [8]: Lipoprotein lipase (LPL), LPL (gene 4023)
Put plainly: LTEA_HepaRG_LPL: Life Technologies and Expression Analysis (LTEA) Assay for Lipoprotein lipase (LPL) using HepaRG (AID 2283515). Put shortly: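 LPL transcript levels quantified by TaqMan qRT-PCR against three housekeeping genes after 48 h chemical treatment of HepaRG cells. Eight-point half-log series from 100 uM in 0.5% DMSO, tested in duplicate; bidirectional fitting versus vehicle.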

Read-out in assay [9]: MicroRNA 122 (MIR122), gene 406906
Put plainly: LTEA_HepaRG_MIR122: Life Technologies and Expression Analysis (LTEA) Assay for MicroRNA 122 (MIR122) using HepaRG (AID 2283516). Also: the transcript read is the microRNA miR-122. Put shortly: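 Changes in transcript abundance, up or down relative to 0.5% DMSO vehicle, were scored after 48 h chemical treatment of HepaRG cells (maximum 100 uM). Quantification used TaqMan qRT-PCR normalized to housekeeping genes.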

Read-out in assay [10]: matrix metalloproteinase-10 (MMP10), MMP10 (gene 4319)
As to the kind of experiment: LTEA_HepaRG_MMP10: Life Technologies and Expression Analysis (LTEA) Assay for matrix metalloproteinase-10 (MMP10) using HepaRG (AID 2283517). A digest of the protocol:
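Expression measured by TaqMan qRT-PCR with ACTB/GAPDH/POLR2A normalisation after 48 h chemical exposure of HepaRG cells. Eight half-log concentrations, top 100 uM, 0.5% DMSO vehicle, duplicates; gain or loss fitted against vehicle.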

Read-out in the next assay: MYC, MYC (gene 4609)
Put plainly: LTEA_HepaRG_MYC: Life Technologies and Expression Analysis (LTEA) Assay for MYC using HepaRG (AID 2283518). Put shortly:
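Differentiated HepaRG cells exposed 48 h in serum-free induction medium to 8 concentrations (top 100 uM, half-log steps; 0.5% DMSO), duplicate. MYC mRNA measured by Fluidigm qRT-PCR, normalized to ACTB, GAPDH, POLR2A; bidirectional fit versus DMSO.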

Read-out in assay [11]: matrix metalloproteinase-3 (MMP3), MMP3 (gene 4314)
Put plainly: LTEA_HepaRG_MMP3: Life Technologies and Expression Analysis (LTEA) Assay for matrix metalloproteinase-3 (MMP3) using HepaRG (AID 2283519). Put shortly:
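Fluidigm-based TaqMan qRT-PCR, normalized to ACTB, GAPDH and POLR2A and fitted bidirectionally versus 0.5% DMSO, measured transcript levels. Treatment: duplicate 48 h exposures of HepaRG cells, ~100,000/well, to eight half-log concentrations topping at 100 uM.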

Read-out in assay [12]: Paternally Expressed 10 (PEG10), PEG10 (gene 23089)
As to the kind of experiment: LTEA_HepaRG_PEG10: Life Technologies and Expression Analysis (LTEA) Assay for Paternally Expressed 10 (PEG10) using HepaRG (AID 2283520).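 As to AC50: PEG10 transcript by qRT-PCR normalised to ACTB GAPDH and POLR2A.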 Put shortly: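 After 48 h exposure of differentiated HepaRG cells (0.5% DMSO vehicle, eight concentrations up to 100 uM, duplicates), PEG10 mRNA was measured by TaqMan qRT-PCR. Values were normalised to endogenous control genes and analysed bidirectionally against vehicle.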

Read-out in assay [13]: Nuclear factor NF-kappa-B p105 subunit (Homo sapiens) (UniProt P19838)
As to the kind of experiment: LTEA_HepaRG_NFKB1: Life Technologies and Expression Analysis (LTEA) Assay for Nuclear Factor Kappa B Subunit 1 (NFKB1) using HepaRG (AID 2283521).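 As to outcome: TaqMan qRT-PCR transcript normalised to ACTB GAPDH and POLR2A housekeeping genes.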 A digest of the protocol: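 Differentiated human HepaRG cells in serum-free induction medium with 0.5% DMSO were exposed for 48 h to eight half-log concentrations, top 100 uM, in duplicate. NFKB1 mRNA measured by Fluidigm TaqMan qRT-PCR, normalised to ACTB, GAPDH and POLR2A; bidirectional fit versus DMSO.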

Read-out in assay [14]: Protein phosphatase 2A (PPP2R4), PTPA (gene 5524)
Put plainly: LTEA_HepaRG_PPP2R4: Life Technologies and Expression Analysis (LTEA) Assay for Protein phosphatase 2A (PPP2R4) using HepaRG (AID 2283522). A digest of the protocol:
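Using HepaRG cultures maintained in 0.5% DMSO, chemicals are tested 48 h at up to 100 uM in duplicate. Induction or suppression of PPP2R4 mRNA, measured by qRT-PCR, is fitted bidirectionally against the vehicle baseline.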

Read-out in assay [15]: Phosphatase and tensin (PTEN), PTEN (gene 5728)
As to the kind of experiment: LTEA_HepaRG_PTEN: Life Technologies and Expression Analysis (LTEA) Assay for Phosphatase and tensin (PTEN) using HepaRG (AID 2283523). A digest of the protocol: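 Read-out: TaqMan qRT-PCR of PTEN transcript, normalized to three housekeeping genes, fitted in both directions against 0.5% DMSO. Differentiated human HepaRG cultures received chemicals for 48 h, eight-point half-log series topping at 100 uM.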

Read-out in assay [16]: solute carrier (SLC22A1), SLC22A1 (gene 6580)
As to the kind of experiment: LTEA_HepaRG_SLC22A1: Life Technologies and Expression Analysis (LTEA) Assay for solute carrier (SLC22A1) using HepaRG (AID 2283524). Put shortly: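 Transcript level of SLC22A1 quantified by qRT-PCR (normalized to three housekeeping genes) after 48 h chemical exposure of HepaRG cells, eight concentrations up to 100 µM, half-log steps, 0.5% DMSO vehicle. Gain or loss relative to DMSO fitted bidirectionally.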

Read-out in assay [17]: Pyruvate Dehydrogenase Kinase 4 (PDK4), PDK4 (gene 5166)
As to the kind of experiment: LTEA_HepaRG_PDK4: Life Technologies and Expression Analysis (LTEA) Assay for Pyruvate Dehydrogenase Kinase 4 (PDK4) using HepaRG (AID 2283525). A digest of the protocol:
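Readout is qRT-PCR of PDK4 transcript, normalized to three housekeeping genes, with bidirectional fitting against 0.5% DMSO vehicle. Differentiated HepaRG cells were treated 48 h in serum-free induction medium, duplicate wells, eight-point half-log series topping at 100 uM.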

Read-out in assay [18]: Keratin 19 (KRT19), KRT19 (gene 3880)
Put plainly: LTEA_HepaRG_KRT19: Life Technologies and Expression Analysis (LTEA) Assay for Keratin 19 (KRT19) using HepaRG (AID 2283512). Put shortly: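 Differentiated HepaRG cells in serum-free induction medium, exposed 48 h in duplicate to 8 half-log concentrations up to 100 uM in 0.5% DMSO. KRT19 mRNA by qRT-PCR, normalized to ACTB, GAPDH, POLR2A; bidirectional fit vs DMSO.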

Nuclear factor NF-kappa-B p105 subunit (Homo sapiens), sequence (P19838 whole entry, looked up): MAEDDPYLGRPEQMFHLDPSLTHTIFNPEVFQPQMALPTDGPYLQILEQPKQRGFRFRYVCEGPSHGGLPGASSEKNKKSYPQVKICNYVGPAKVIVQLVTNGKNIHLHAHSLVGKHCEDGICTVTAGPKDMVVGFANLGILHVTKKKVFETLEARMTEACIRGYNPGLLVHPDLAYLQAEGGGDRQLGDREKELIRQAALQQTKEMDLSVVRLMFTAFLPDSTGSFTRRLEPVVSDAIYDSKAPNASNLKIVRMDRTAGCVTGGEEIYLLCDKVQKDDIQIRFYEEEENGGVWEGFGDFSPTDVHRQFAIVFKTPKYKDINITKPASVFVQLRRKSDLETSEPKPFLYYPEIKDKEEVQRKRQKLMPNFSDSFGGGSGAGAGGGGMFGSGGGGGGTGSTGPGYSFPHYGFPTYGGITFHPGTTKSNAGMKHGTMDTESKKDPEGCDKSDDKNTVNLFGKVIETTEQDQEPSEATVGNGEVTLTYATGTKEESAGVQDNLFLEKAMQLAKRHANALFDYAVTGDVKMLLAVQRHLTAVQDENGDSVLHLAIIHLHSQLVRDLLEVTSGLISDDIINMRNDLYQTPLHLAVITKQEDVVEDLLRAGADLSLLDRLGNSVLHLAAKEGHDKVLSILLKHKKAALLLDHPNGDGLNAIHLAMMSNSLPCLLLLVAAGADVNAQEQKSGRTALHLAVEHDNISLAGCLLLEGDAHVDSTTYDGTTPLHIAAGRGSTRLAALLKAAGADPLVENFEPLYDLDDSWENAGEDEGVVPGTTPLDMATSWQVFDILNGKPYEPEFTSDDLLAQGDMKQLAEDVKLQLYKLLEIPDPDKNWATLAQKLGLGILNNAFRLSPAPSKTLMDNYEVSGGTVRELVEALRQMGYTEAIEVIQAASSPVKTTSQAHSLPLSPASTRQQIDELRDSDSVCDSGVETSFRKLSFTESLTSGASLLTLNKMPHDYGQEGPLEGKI

Regarding `O=C(O)c1cccc(N(Cc2cccnc2)c2ccc(OC(F)F)c(OC(F)F)c2)c1`, the compound was classed as inactive in [1], in assay [2], in [3], in assay [4], in [5] and in assay [6]. The outcome in [7] is “inactive”; in [8], “inactive”; in assay [9] it was “inactive”; with MYC, MYC (gene 4609), “inactive”; in assay [14], “inactive”; in assay [15] it was “inactive”. Also, the result in assay [16] was inactive. For the same compound, the AC50 in [10] was 91.7 µM (active); in assay [11], 80.4 µM (active); in [12], 50 µM (active); in [13] it was 0.576 µM (active).

As for `CCn1nc(Cc2ccccc2)cc1C1CCN(C[C@H]2C[C@H](N(C)[C@@H](C(=O)O)C(C)C)C[C@@H]2c2cccc(F)c2)CC1`, the AC50 in assay [1] was 37.7 µM (active); in assay [2], 50 µM (active); in assay [3] it was 73.6 µM (active); in assay [8], 50 µM (active); in [16] it was 12.4 µM (active). For the same compound, the outcome was “inactive” in assay [4]; “inactive” in [5]; “inactive” in [7]; “inactive” in assay [9]; “inactive” in [10]; “inactive” in the assay with MYC, MYC (gene 4609). For the same compound, the compound was classed as inactive in assay [12], in [13], in [14], in assay [15] and in assay [17].

With `Nc1nc2ncc(CNc3ccc(C(=O)N[C@@H](CCC(=O)O)C(=O)O)cc3)nc2c(=O)[nH]1`, the result in [1], in assay [2], in [3], in assay [4], in assay [5] and in assay [7] was inactive. The outcome was “inactive” in assay [8]; “inactive” in assay [9]; “inactive” in assay [10]; “inactive” with MYC, MYC (gene 4609); “inactive” in assay [11]; “inactive” in assay [12]. Further, the compound was called inactive in assay [13], in [14], in assay [15], in [16] and in [17].

`C1=CCCC=CCCC=CCC1`: the call in [1], in [2], in assay [3], in assay [4], in assay [5] and in [18] was inactive. The outcome in assay [7] was “inactive”; in [8], “inactive”; in assay [9], “inactive”; in assay [10], “inactive”; with MYC, MYC (gene 4609), “inactive”; in assay [11], “inactive”. The compound was called inactive in assay [12], in assay [13], in assay [14], in assay [15] and in [16].
